# Only a selection was taken, and the strongest signals are over-represented in it overall.
# B1: BIp1-His (Cryptococcus neoformans) (protein)
# chain: MFTKIFVALFAATAVLSAPVESAEKRITHTGRATFYSPSVGIGACGWQNTDEELVVALNAPQYALNADHNCGQSVRITNEQNGNQEIAKVVDLCPGCNDGDLDMSPALFGALNNNDFDQGVFPISWNFLPRDDTSSSN
# What was measured:
# Experiment in all cases: glycan array binding signal (z-score within array); higher = stronger binding
# Details in all cases: glycan notation: IUPAC condensed, linker removed
# [1] = biological target: GlcNAc(b1-3)Gal(b1-4)GlcNAc(b1-3)Gal(b1-4)GlcNAc(b1-3)Gal(b1-4)GlcNAc(b1-3)Gal(b1-4)GlcNAc(b1-2)[GlcNAc(b1-3)Gal(b1-4)GlcNAc(b1-3)Gal(b1-4)GlcNAc(b1-3)Gal(b1-4)GlcNAc(b1-3)Gal(b1-4)GlcNAc(b1-6)]Man(a1-6)[GlcNAc(b1-3)Gal(b1-4)GlcNAc(b1-3)Gal(b1-4)GlcNAc(b1-3)Gal(b1-4)GlcNAc(b1-3)Gal(b1-4)GlcNAc(b1-2)Man(a1-3)]Man(b1-4)GlcNAc(b1-4)[Fuc(a1-6)]GlcNAc
# Outline: (§1)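 Glycan array data came from 3228 arrays in the Consortium for Functional Glycomics database, and only arrays with an available protein sequence were kept. Glycan names were put into IUPAC-condensed notation, and columns mapping to the same glycan were averaged. The binding signal is a within-array Z-score, averaged across arrays of one protein sequence run at different concentrations or buffers and across linkers. A negative Z-score can be read as non-binding.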
# [2] = biological target: GlcNAc(b1-3)[GlcNAc(b1-6)]GalNAc
# Outline: as §1
# Man(a1-2)Man(a1-3)Man = biological target: Man(a1-2)Man(a1-3)Man
# Outline: as §1
# Man(a1-3)[Man(a1-6)]Man = biological target: Man(a1-3)[Man(a1-6)]Man
# Outline: as §1
# [3] = biological target: Neu5Ac(a2-3)Gal(b1-3)GalNAc(b1-4)Gal(b1-4)Glc
# Outline: as §1
# [4] = biological target: Neu5Ac(a2-3)Gal(b1-3)GlcNAc
# Outline: as §1
# [5] = biological target: Neu5Ac(a2-3)Gal(b1-3)GlcNAc(b1-3)Gal(b1-4)GlcNAc
# Outline: as §1
# [6] = biological target: Neu5Ac(a2-3)Gal(b1-3)GlcNAc(b1-6)GalNAc
# Outline: as §1
# [7] = biological target: Neu5Ac(a2-3)Gal(b1-3)[Fuc(a1-4)]GlcNAc(b1-3)Gal(b1-3)[Fuc(a1-4)]GlcNAc
# Outline: as §1
# [8] = biological target: Neu5Ac(a2-3)Gal(b1-4)GlcNAc(b1-2)Man(a1-3)[Neu5Ac(a2-6)Gal(b1-4)GlcNAc(b1-2)Man(a1-6)]Man(b1-4)GlcNAc(b1-4)GlcNAc
# Outline: as §1
# [9] = biological target: Neu5Ac(a2-3)Gal(b1-4)GlcNAc(b1-3)Gal(b1-4)GlcNAc(b1-2)Man(a1-3)[Neu5Ac(a2-3)Gal(b1-4)GlcNAc(b1-3)Gal(b1-4)GlcNAc(b1-2)Man(a1-6)]Man(b1-4)GlcNAc(b1-4)GlcNAc
# Outline: as §1
# [10] = biological target: Neu5Ac(a2-3)Gal(b1-4)GlcNAc(b1-3)Gal(b1-4)GlcNAc(b1-3)Gal(b1-4)GlcNAc(b1-2)Man(a1-3)[Neu5Ac(a2-3)Gal(b1-4)GlcNAc(b1-3)Gal(b1-4)GlcNAc(b1-3)Gal(b1-4)GlcNAc(b1-2)Man(a1-6)]GalNAc
# Outline: as §1
# [11] = biological target: Neu5Ac(a2-3)Gal(b1-4)GlcNAc(b1-3)Gal(b1-4)GlcNAc(b1-3)[Neu5Ac(a2-3)Gal(b1-4)GlcNAc(b1-3)Gal(b1-4)GlcNAc(b1-6)]GalNAc
# Outline: as §1
# [12] = biological target: Neu5Ac(a2-3)Gal(b1-4)GlcNAc(b1-6)[Neu5Ac(a2-3)Gal(b1-3)]GalNAc
# Outline: as §1
# [13] = biological target: Neu5Ac(a2-3)Gal(b1-4)[Fuc(a1-3)]GlcNAc(b1-3)GalNAc
# Outline: as §1
# [14] = biological target: Neu5Ac(a2-3)Gal(b1-4)[Fuc(a1-3)]GlcNAc(b1-6)[Gal(b1-3)]GalNAc
# Outline: as §1
# [15] = biological target: Neu5Ac(a2-6)Gal(b1-4)GlcNAc(b1-2)Man(a1-3)Man(b1-4)GlcNAc(b1-4)GlcNAc
# Outline: as §1
# [16] = biological target: Neu5Ac(a2-6)Gal(b1-4)GlcNAc(b1-2)Man(a1-3)[Neu5Ac(a2-6)Gal(b1-4)GlcNAc(b1-2)Man(a1-6)]Man(b1-4)GlcNAc(b1-4)[Fuc(a1-6)]GlcNAc
# Outline: as §1
# [17] = biological target: Neu5Ac(a2-6)Gal(b1-4)GlcNAc(b1-2)[Neu5Ac(a2-6)Gal(b1-4)GlcNAc(b1-4)]Man(a1-3)[GlcNAc(b1-4)][Neu5Ac(a2-6)Gal(b1-4)GlcNAc(b1-2)[Neu5Ac(a2-6)Gal(b1-4)GlcNAc(b1-6)]Man(a1-6)]Man(b1-4)GlcNAc(b1-4)GlcNAc
# Outline: as §1
# [18] = biological target: Neu5Ac(a2-6)Gal(b1-4)GlcNAc(b1-3)Gal(b1-4)[Fuc(a1-3)]GlcNAc(b1-3)Gal(b1-4)[Fuc(a1-3)]GlcNAc
# Outline: as §1
# [19] = biological target: Neu5Ac(a2-8)Neu5Ac(a2-3)Gal(b1-3)GalNAc(b1-4)[Neu5Ac(a2-8)Neu5Ac(a2-3)]Gal(b1-4)Glc
# Outline: as §1
# Neu5Ac(b2-6)GalNAc = biological target: Neu5Ac(b2-6)GalNAc
# Outline: as §1
# [20] = biological target: Neu5Gc(a2-3)Gal(b1-3)[Fuc(a1-4)]GlcNAc
# Outline: as §1
binder,measurement,setting,value
B1,glycan array binding signal (z-score),[1],0.882
same,glycan array binding signal (z-score),[2],-0.522
same,glycan array binding signal (z-score),Man(a1-2)Man(a1-3)Man,-0.136
same,glycan array binding signal (z-score),Man(a1-3)[Man(a1-6)]Man,0.728
same,glycan array binding signal (z-score),[3],-0.565
same,glycan array binding signal (z-score),[4],-0.217
same,glycan array binding signal (z-score),[5],0.65
same,glycan array binding signal (z-score),[6],1.86
same,glycan array binding signal (z-score),[7],-0.526
same,glycan array binding signal (z-score),[8],-0.064
same,glycan array binding signal (z-score),[9],-0.11
same,glycan array binding signal (z-score),[10],2.41
same,glycan array binding signal (z-score),[11],-0.12
same,glycan array binding signal (z-score),[12],-1.36
same,glycan array binding signal (z-score),[13],1.32
same,glycan array binding signal (z-score),[14],0.648
same,glycan array binding signal (z-score),[15],0.176
same,glycan array binding signal (z-score),[16],0.617
same,glycan array binding signal (z-score),[17],-0.066
same,glycan array binding signal (z-score),[18],-0.059
same,glycan array binding signal (z-score),[19],1.77
same,glycan array binding signal (z-score),Neu5Ac(b2-6)GalNAc,-0.971
same,glycan array binding signal (z-score),[20],-0.455
